Consider 39 compounds from PubChem BioAssay (NCATS).

Records with an inconclusive call do not appear. A call without a number means that no potency is given here. Active and inactive are the calls of the source. The call rests on the fitted dose curve; in most records, active means well fitted curve in the direction sought with a large enough effect; inconclusive means small, poorly fitted or top-dose-only effect, or another doubt; inactive means no such curve, though single readings can be large; an effect the other way counts as inactive or inconclusive.

For assay [1], the target named is Aldehyde dehydrogenase, mitochondrial (Homo sapiens) (UniProt P05091). Nature of the assay: qHTS for Inhibitors of the Aldehyde Dehydrogenase Family (ALDH2) Primary screen (AID 2061308). Further: nearly all actives have a fitted effect of over 55% in size.
Assay [2] has as its target Retinaldehyde dehydrogenase 3 (Homo sapiens) (UniProt P47895). Nature of the assay: qHTS for Inhibitors of the Aldehyde Dehydrogenase Family (ALDH1A3) Primary screen (AID 2061315). For orientation: Quantitative high-throughput screening tests each substance at several concentrations.

Regarding `Cc1nc(Nc2nc3ccccc3o2)nc2c1CCCC2`, the Potency entry in assay [1] and in assay [2] was “inactive” each time.
Turning to `CCCn1c(C)nc2c(NC(C)CN(C)C)nc(C)nc21` (stereo not drawn), the Potency entry in assay [1] and in assay [2] was “inactive” throughout.
Take `O=C1c2ccccc2C(=O)N1c1cccc(Cl)c1`: the Potency result in assay [1] and in assay [2] was “inactive” throughout.
Turning to `Cc1cccc(CNc2ccnc(-c3ccc(F)cc3F)n2)c1`, the Potency result in assay [1] and in assay [2] was “inactive” throughout.
For the compound `O=C(C[C@H]1CC[C@@H](C(=O)Nc2ccc(S(=O)(=O)Nc3nccs3)cc2)C1)c1ccccc1`, the Potency entry in assay [1] and in assay [2] was “inactive” each time.
Take `Cn1ccc2cc(-c3ccc4ncnc(NCc5cccnc5)c4c3)ccc21`: the Potency entry in assay [1] and in assay [2] was “inactive” each time.
For `FC(F)(F)c1ccccc1-c1nc(NCc2ccc3c(c2)OCO3)c2ccccc2n1`, the Potency result in assay [1] and in assay [2] was “inactive” in each case.
Consider `COc1cccc(CNc2ccc(S(=O)(=O)Nc3ccc(-c4ccccc4)cc3)cc2)c1O`, for which the Potency result in assay [1] and in assay [2] was “inactive” each time.
For `N#Cc1ccc(NC(=O)Nc2nnc(-c3ccncc3)s2)c(Cl)c1`, the Potency result in assay [1] and in assay [2] was “inactive” in each case.
Take `C=CC(C)(C)c1[nH]c2ccccc2c1C[C@@H]1NC(=O)[C@H](C)NC1=O`: the Potency result in assay [1] and in assay [2] was “inactive” in each case.
Take `COC(=O)c1ccccc1NC(=O)c1ccc(C#N)cc1`: the Potency entry in assay [1] and in assay [2] was “inactive” each time.
In the case of `O=C(CCc1ccccc1)Nc1ncnc2c1C(c1ccccc1)c1c(ccc3ccccc13)O2` (stereo not drawn), the Potency entry in assay [1] and in assay [2] was “inactive” each time.
In the case of `Cc1cc(C)nc(NC(=S)N2CCN(c3cc(Cl)c(Cl)cc3Cl)CC2)c1`, the Potency entry in assay [1] and in assay [2] was “inactive” throughout.
For `CCN(CC)C(=O)c1cc(S(=O)(=O)Cc2ccccc2)c(N2CCC(c3ccccc3)CC2)cc1N(CC)CCN(C)C`, the Potency result in assay [1] and in assay [2] was “inactive” each time.
Consider `COc1cccc(NC(=S)N2CCN(c3ccc(Cl)cc3Cl)CC2)n1`, for which the Potency result in assay [1] and in assay [2] was “inactive” in each case.
For the compound `CC(C)=CCC[C@](C)(O[C@@H]1O[C@H](CO[C@@H]2O[C@@H](CO)[C@H](O)[C@H]2O)[C@@H](O)[C@H](O)[C@H]1O)[C@H]1CC[C@]2(C)[C@@H]1[C@H](O)C[C@@H]1[C@@]3(C)CC[C@H](O[C@@H]4O[C@H](CO)[C@@H](O)[C@H](O)[C@H]4O[C@@H]4O[C@H](CO)[C@@H](O)[C@H](O)[C@H]4O)C(C)(C)[C@@H]3CC[C@]12C`, the Potency entry in assay [1] and in assay [2] was “inactive” throughout.
As to `O=[S+]([O-])(c1ccc2c(c1)OCCO2)N1CCN([S+](=O)([O-])c2c(O)cc(F)cc2F)CC1`, the Potency result in assay [1] and in assay [2] was “inactive” throughout.
With `COc1ccc(-c2ccc(Nc3nc(-c4ccncc4)nc4ccccc34)cc2F)cc1F`, the Potency entry in assay [1] and in assay [2] was “inactive” each time.
Take `N#Cc1c(-c2ccco2)no[n+]1[O-]`: the Potency result in assay [1] and in assay [2] was “inactive” each time.
As for `NC(=O)C1CCN(c2nccc(Cl)n2)CC1`, the Potency result in assay [1] and in assay [2] was “inactive” throughout.
For the compound `O=C([C@@H](Cc1ccc(O[S+](=O)([O-])c2cccnc2)cc1)N[S+](=O)([O-])c1cccc2cccnc12)N1CCN(c2ccccc2)CC1`, the Potency entry in assay [1] and in assay [2] was “inactive” in each case.
Regarding `Cc1cc(N[S+](=O)([O-])c2ccc(NC(=O)Cc3nc4ccc(Cl)cc4[nH]3)cc2)no1`, the Potency entry in assay [1] and in assay [2] was “inactive” each time.
As for `CCOC(=O)C1CCN(C(=O)C2(NC(=O)Nc3ccccc3Cl)CCCCC2)CC1`, the Potency result in assay [1] and in assay [2] was “inactive” each time.
In the case of `C[N+]1(CC2COC(c3ccccc3)(c3ccccc3)O2)CCCCC1` (stereo not drawn), the Potency result in assay [1] and in assay [2] was “inactive” each time.
As for `O=C(O)c1ccccc1-c1noc(-c2ccccc2F)n1`, the Potency result in assay [1] and in assay [2] was “inactive” in each case.
Regarding `O=C(O)c1ccc2c(c1)C(=O)N([C@H](Cc1ccc(-c3ccccc3)cc1)C(=O)O)C2=O`, the Potency result in assay [1] and in assay [2] was “inactive” throughout.
On to `O=C(Nc1ccc(-c2nc3ccccc3[nH]2)cc1)Nc1ccc2c(c1)CCCO2`, for which the Potency entry in assay [1] and in assay [2] was “inactive” throughout.
On to `COc1ccc(C2Nc3ccccc3C(=O)N2Cc2ccco2)cc1COc1c(C)cccc1C` (stereo not drawn), for which the Potency result in assay [1] and in assay [2] was “inactive” each time.
As to `O=C(Nc1ccc(-c2cccnc2)nc1)c1cccs1`, the Potency result in assay [1] and in assay [2] was “inactive” throughout.
With `NS(=O)(=O)c1ccc(Cc2c(-c3cccc(-c4ccccc4)c3)nn(-c3nc(C(=O)O)cs3)c2C2CC2)cc1`, the Potency result in assay [1] and in assay [2] was “inactive” throughout.
With `COc1cccc(C2c3c(ncn(-c4cccc(Br)c4)c3=N)Oc3ccc4ccccc4c32)c1` (stereo not drawn), the Potency result in assay [1] and in assay [2] was “inactive” throughout.
In the case of `Cc1nnc(-c2cnn(C)c2N)n1Cc1cncn1C`, the Potency result in assay [1] and in assay [2] was “inactive” each time.
On to `Cn1cnc(CN=C2NC3=C(C(=O)CCC3)C(c3[nH]ncc3Cl)N2)c1` (stereo not drawn), for which the Potency entry in assay [1] and in assay [2] was “inactive” in each case.
Consider `CC(C)c1ccc(=O)n(CC(=O)NCCc2ccccc2)n1`, for which the Potency result in assay [1] and in assay [2] was “inactive” in each case.
As for `O=C(Nc1cc(C(F)(F)F)cc(C(F)(F)F)c1)Nc1nnc(-c2ccncc2)s1`, the Potency result in assay [1] and in assay [2] was “inactive” throughout.
As for `O=C(Nc1ccc2ccccc2c1)Nc1nnc(-c2ccc(O)cc2)s1`, the Potency result in assay [1] and in assay [2] was “inactive” in each case.
For `Cc1cnc(-c2ccccc2C(C)C)nc1NCc1ccc(-c2ccnc(C(F)(F)F)c2)cc1`, the Potency result in assay [1] and in assay [2] was “inactive” in each case.
Take `COC(=O)c1ccc2nc(NC3=NC(c4[nH]ncc4Cl)C4=C(CCCC4=O)N3)oc2c1` (stereo not drawn): the Potency result in assay [1] and in assay [2] was “inactive” each time.
Consider `CCNc1ncnc2ccc(-c3ccc4c(c3)OCO4)cc12`, for which the Potency entry in assay [1] and in assay [2] was “inactive” throughout.
